In all, about 29,000 compounds went through this assay and fewer than 10 were called active. How the calls were made is not given here. Only a sample is shown.
test: activators reversing PD-1 mediated T-cell inhibition, primary screen, luminescence, primary human CD4 T cells, PD-L1 beads (AID 2316); settings: CellTiter-Glo 96 h, stronger effect = higher value;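 further: 0% = median vehicle wells and 100% = positive control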

Row | Compound | activation
1 | C[C@@H]1CCCCO[C@H](CN(C)Cc2ccncc2)[C@@H](C)CN([C@H](C)CO)C(=O)c2cc(NC(=O)CCCN(C)C)ccc2O1 | 0.961% (inactive)
2 | Cc1cc(C)c(C(=O)CSc2nc(C)cc(=O)[nH]2)c(C)c1 | 1.17% (inactive)
3 | CS(=O)(=O)N(CC(=O)N1CCOCC1)c1ccc2c3c(cccc13)CC2 | 0.857% (inactive)
4 | COc1cc(C2OC(c3cc(OC)c(OC)c(OC)c3)C(C)C2C)cc(OC)c1OC (centres undefined) | 0.69% (inactive)
5 | Cc1noc(C)c1NC(=O)N(C)C[C@H]1Oc2ccc(NS(=O)(=O)c3ccc(F)cc3)cc2C(=O)N([C@@H](C)CO)C[C@H]1C | 2.2% (inactive)
6 | COc1ccc(NC(=O)N(C)C[C@H]2Oc3c(NC(=O)Nc4cccc5ccccc45)cccc3C(=O)N([C@@H](C)CO)C[C@H]2C)cc1 | 0.624% (inactive)
7 | CC(=O)Oc1ccc2occ(C(=O)c3cc4ccccc4o3)c2c1 | -0.284% (inactive)
8 | CS(=O)(=O)N(CC(=O)Nc1cc(C(F)(F)F)ccc1Cl)c1ccc(Br)cc1 | -0.295% (inactive)
9 | C[C@H]1CN([C@@H](C)CO)C(=O)c2cccc(NC(=O)C3CCOCC3)c2O[C@@H]1CN(C)C | 0.0381% (inactive)
10 | C[C@@H]1CN([C@@H](C)CO)C(=O)Cc2cc(NC(=O)CCCCCC(=O)Nc3ccccc3N)ccc2O[C@@H]1CN(C)C(=O)NC1CCCCC1 | 0.434% (inactive)
11 | C[C@@H]1CN([C@H](C)CO)C(=O)c2cc(NC(=O)Nc3ccc4c(c3)OCO4)ccc2O[C@H]1CN(C)C(=O)Nc1ccccc1 | 0.77% (inactive)
12 | Cn1nc(C(=O)O)c2ccccc2c1=O | -0.137% (inactive)
13 | COc1ccc(S(=O)(=O)N(C)CC(=O)Nc2cccc(C(F)(F)F)c2)cc1OC | -1.43% (inactive)
14 | CCCCCC(O)c1cccc(OCc2ccc3ccccc3n2)c1 (centres undefined) | 5.54% (inactive)
15 | C[C@H]1CN([C@@H](C)CO)C(=O)c2cccc(NC(=O)c3ccncc3)c2O[C@H]1CN(C)C | 2.81% (inactive)
16 | O=C(O)C1CC=CCC1C(=O)Nc1ccc(C(=O)N2CCCCC2)c(Cl)c1 (centres undefined) | 2.23% (inactive)
17 | Cc1ccc(S(=O)(=O)N(C)C[C@@H]2Oc3c(NC(=O)C4CCCCC4)cccc3C(=O)N([C@H](C)CO)C[C@H]2C)cc1 | 1.48% (inactive)
18 | Cc1ccc(S(=O)(=O)Nc2ccc3c(c2)C(=O)N([C@H](C)CO)C[C@H](C)[C@@H](CN(C)S(=O)(=O)c2cccs2)O3)cc1 | -1.04% (inactive)
19 | CC(C)CSc1nnc(CSCc2nc(-c3ccc(Cl)cc3)cs2)n1C | 1.7% (inactive)
20 | CS(=O)(=O)N(CC(=O)Nc1ccc(F)c(Cl)c1)C1CCCCC1 | 0.469% (inactive)
21 | CC(C)NC(=O)N(C)C[C@@H]1Oc2ccc(NS(=O)(=O)c3ccccc3)cc2C(=O)N([C@@H](C)CO)C[C@H]1C | 1.49% (inactive)
22 | C[C@H]1CN([C@@H](C)CO)C(=O)Cc2cc(NC(=O)CCCCCC(=O)Nc3ccccc3N)ccc2O[C@H]1CN(C)C(=O)Nc1ccc(F)cc1 | 0.894% (inactive)

Row | Compound | activation
23 | Cc1noc(C)c1S(=O)(=O)N(C)C[C@@H]1Oc2c(NS(=O)(=O)c3cn(C)cn3)cccc2C(=O)N([C@H](C)CO)C[C@@H]1C | 1.65% (inactive)
24 | O=c1c2ccccc2nc(SCc2ccc(F)cc2)n1-c1ccccc1 | -10.1% (inactive)
25 | COC(=O)c1ccc(C(=O)OC)c(NC(=O)COc2ccc(C)cc2)c1 | -5.39% (inactive)
26 | O=C(Nc1ccc(C23CC4CC(CC(C4)C2)C3)cc1)c1cccs1 | 0.396% (inactive)
27 | C/C=C1\C2C=C(C)CC1(N)c1ccc(=O)[nH]c1C2 (centres undefined) | 0.91% (inactive)
28 | COc1cccc2cc(C(=O)Nc3sc4c(c3C(N)=O)CCCCC4)c(=O)oc12 | 3.77% (inactive)
29 | COc1ccc(S(=O)(=O)Nc2ccc3c(c2)C(=O)N([C@H](C)CO)C[C@@H](C)[C@H](CN(C)S(=O)(=O)c2ccc(C)cc2)O3)cc1 | 0.261% (inactive)
30 | COc1ccc(Oc2ccc(NC(=O)CCC(=O)O)cc2)cc1 | 0.302% (inactive)
31 | C[C@@H]1CN([C@H](C)CO)C(=O)Cc2cc(NC(=O)Cc3ccccc3)ccc2O[C@@H]1CN(C)Cc1ccccc1 | 1.25% (inactive)
32 | O=C(CN1CCOCC1)Nc1sc2c(c1C(=O)Nc1ccc(Br)cc1)CCC2 | -2.1% (inactive)
33 | C[C@@H]1CN([C@@H](C)CO)C(=O)c2cc(NS(=O)(=O)c3ccc(Cl)cc3)ccc2O[C@H]1CN(C)S(=O)(=O)c1cn(C)cn1 | -1.79% (inactive)
34 | COc1cc(C=Nc2ccc(Cl)cc2)ccc1OC(=O)/C=C/c1cccs1 | -0.177% (inactive)
35 | CCO/C([O-])=N\c1c[n+](N2CCOCC2)no1 | 0.71% (inactive)
36 | C[C@@H]1CN([C@H](C)CO)C(=O)c2cc(NC(=O)Cc3ccccc3)ccc2O[C@@H]1CN(C)CC1CCCCC1 | -0.76% (inactive)
37 | C[C@@H]1CCCCO[C@@H](CN(C)C(=O)NC2CCCCC2)[C@@H](C)CN([C@H](C)CO)C(=O)c2cc(NC(=O)CCCCCC(=O)Nc3ccccc3N)ccc2O1 | 0.709% (inactive)
38 | Cc1ccc(-n2c(C)nc3sc4c(c3c2=O)CCC4)cc1 | -4.12% (inactive)
39 | CC(=O)c1cccc(NC(=O)CN(c2ccc(F)c(Cl)c2)S(C)(=O)=O)c1 | 2.89% (inactive)
40 | C[C@@H]1CN([C@H](C)CO)C(=O)Cc2cc(NC(=O)C3CCCCC3)ccc2O[C@@H]1CN(C)Cc1ccc(C(F)(F)F)cc1 | -3.12% (inactive)
41 | CC1=Nn2c(Cn3nnc4ccccc43)nnc2SC1 | 0.665% (inactive)
42 | CC(=O)c1cccc(NC(=O)CN(C2CCCCC2)S(=O)(=O)c2ccccc2)c1 | -2.41% (inactive)
43 | CC(C)NC(=O)Nc1ccc2c(c1)C(=O)N([C@@H](C)CO)C[C@H](C)[C@@H](CN(C)C)O2 | 0.0718% (inactive)
44 | CCCOC(=O)C1=C(C)N(CC)C(=O)NC1c1ccccc1Cl (centres undefined) | -0.396% (inactive)

— PubChem BioAssay AID2316 (Broad Institute, 2010)
